Screening results deposited in PubChem by several laboratories.
CaV13 FRET inh: Disruptors of the CACNA1D IQ motif to Ca2+-dependent inactivation inhibitor domain association, primary screening, Förster resonance energy transfer in intact living …. HEK cells, CFP/YFP FRET ICDI-IQ, plate reader, 10 min; percent FRET-ratio fall versus neutral wells. inhibition, % at 12.3 µM. 340,000 tested, 0.098% active. AID 743397;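 active means mean replicate inhibition of at least 30% and at least 1% of replicates passing that level; inconclusive means only one of the two criteria is met; inactive means neither criterion is met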;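 further: 0% = median of the neutral control wells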
IDE act: human IDE activators in live cells, primary screen, fluorescence polarization, HEK cells, FAbeta-B substrate; 340,000 tested, 0.073% active; activation, % at 5.96 µM; AID 493087, 2011; FAbeta-B cleavage; 0% vehicle, 100% cell-free pure enzyme wells;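 active means activation above the mean of all tested compounds plus 3 SD, set per screening campaign, cut at about 17% in these data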
Target sequence (P14735 whole entry, looked up): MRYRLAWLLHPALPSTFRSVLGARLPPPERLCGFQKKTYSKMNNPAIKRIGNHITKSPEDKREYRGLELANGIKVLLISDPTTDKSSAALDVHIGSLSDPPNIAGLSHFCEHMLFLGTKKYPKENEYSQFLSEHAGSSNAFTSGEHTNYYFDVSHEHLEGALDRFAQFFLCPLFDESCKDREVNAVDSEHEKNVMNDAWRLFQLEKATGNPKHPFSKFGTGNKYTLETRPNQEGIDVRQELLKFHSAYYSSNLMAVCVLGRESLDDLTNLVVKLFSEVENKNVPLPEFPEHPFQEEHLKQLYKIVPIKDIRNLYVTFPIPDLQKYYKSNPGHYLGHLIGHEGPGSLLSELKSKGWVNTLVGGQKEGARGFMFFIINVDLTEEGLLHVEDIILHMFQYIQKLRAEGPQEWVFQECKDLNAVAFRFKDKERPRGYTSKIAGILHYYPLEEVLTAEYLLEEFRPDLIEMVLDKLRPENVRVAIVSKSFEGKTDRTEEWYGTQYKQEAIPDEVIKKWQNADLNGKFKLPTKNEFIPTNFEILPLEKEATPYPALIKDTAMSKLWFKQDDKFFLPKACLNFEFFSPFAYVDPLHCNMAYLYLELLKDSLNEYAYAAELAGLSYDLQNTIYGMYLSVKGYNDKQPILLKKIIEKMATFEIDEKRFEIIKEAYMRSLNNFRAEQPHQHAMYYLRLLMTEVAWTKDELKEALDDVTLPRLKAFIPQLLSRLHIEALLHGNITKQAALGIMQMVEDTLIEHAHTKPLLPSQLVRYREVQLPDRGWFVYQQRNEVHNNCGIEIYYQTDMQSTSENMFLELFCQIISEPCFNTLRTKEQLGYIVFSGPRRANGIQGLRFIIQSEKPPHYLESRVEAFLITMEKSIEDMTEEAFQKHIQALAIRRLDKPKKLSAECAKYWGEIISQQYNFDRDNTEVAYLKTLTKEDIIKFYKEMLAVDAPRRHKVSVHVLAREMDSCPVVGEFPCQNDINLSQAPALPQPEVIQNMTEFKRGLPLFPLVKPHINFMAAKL
IDE inh: human IDE inhibitors in live cells, primary screen, fluorescence polarization, HEK cells, FAbetaB substrate | Insulin-degrading enzyme (Homo sapiens), P14735 | FAbetaB cleavage | inhibition, % at 5.59 µM | 320,000 tested, 0.41% active;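 active means percent inhibition above the average of all tested compounds plus 3 SD, set per screening campaign, cut at about 16% in these data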;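 further: IDE supplied by intact live HEK cells; FP after avidin binding of uncleaved biotin substrate so inhibition keeps polarization high; 0% = DMSO wells and 100% = 60 µM reference IDE inhibitor Ii1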
ALR H2O2 inh: inhibitors of human ALR sulfhydryl oxidase, primary screen, biochemical, H2O2 detection, HRP-luminol luminescence, single point | purified ALR, DTT oxidation | FAD-linked sulfhydryl oxidase ALR (Homo sapiens), P55789 | inhibition, % (no concentration beside the values) | AID 485317, 2010 | 290,000 tested, 3.8% active;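 active means mean replicate inhibition above about 79%, with every replicate also reaching it, limit read from the data; inconclusive means only one of the two criteria met; inactive means mean below limit and not every replicate reaching it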
PfM18AAP inh: PfM18AAP inhibitors, malaria aminopeptidase, primary screen, biochemical, QFRET, recombinant enzyme | inhibition, % at 7.35 µM | 290,000 tested, 1.2% active | H-Glu-NHMec fluorogenic cleavage | AID 1822, 2009 | M18 aspartyl aminopeptidase (Plasmodium falciparum 3D7);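 active means inhibition above the campaign mean inhibition over all tested compounds plus 3 SD, cut at about 28% in these data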;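 further: 0% = plate median of test compound wells and 100% = 2 mM ZnCl2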
PolyA inhibitor: polyadenylation inhibitors in yeast reporter cells, primary screen, luminescence, S. cerevisiae | 300,000 tested, 0.02% active | activity score, % at 12 µM | S. cerevisiae SKY197-pL101 polyadenylation reporter, beta-gal luminescence; efflux-impaired pdr1/pdr3 knockout yeast; score 100 = 6 SD above DMSO | AID 1875, 2009;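 active means lowest replicate activity score at least 50, where 100 means six control SD above control mean; inconclusive means lowest score under 50 but half or more replicates reach 50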;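 further: yeast exposed to compound for 9 h at 30 °C; higher score means more reporter readthrough which indicates perturbed polyadenylation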
* hit, by the source's call; ? = inconclusive; . = no result given. Rows were chosen to be rich in hits. Some 4.1% of all compounds tested hit in one or more screens of this group.

SMILES	CaV13 FRET inh	IDE act	IDE inh	ALR H2O2 inh	PfM18AAP inh	PolyA inhibitor
COc1ccc(/C=N/Nc2ccccn2)c(OC)c1OC	-11	3	4	99*	8	4
COc1ccc(/C=C2/C(=O)N(c3ccccc3)N=C2C)cc1	.	.	1	-10	.	6
Cn1c(=O)n(C)c2cc(/C=C(/C#N)C(=O)NCc3ccco3)ccc21	-2	0	1	.	-4	-5
O=C(CCN1CCCC1)c1cccs1	-3	4	0	98*	-3	-18
Cc1ccc2nc(NC3=NC(CC(=O)O)C(=O)N3)nc(C)c2c1 (centres undefined)	-5	.	-1	-3	4	-2
CCCCCCNCC(=O)N1CCC(Cc2ccccc2)CC1	-2	-2	0	7	9	5
C[C@@H](C(=O)Nc1cccc(S(=O)(=O)N2CCOCC2)c1)N1C(=O)C2CC=CCC2C1=O (some centres undefined)	-7	3	4	-3	-1	2
COC(=O)[C@H](CCSC)NC(=O)NC1CC1	-5	2	7	-8	-3	23
Cc1ccc(S(=O)(=O)N2CCOCC2)cc1NCC(=O)Nc1ccc(OC(F)(F)F)cc1	-6	2	2	24	.	.
CC(C)(C)NC(=O)COC(=O)c1ccc(NC(=O)CC#N)cc1	-7	1	10	99*	5	-19
COC(=O)c1ccc(C2c3[nH]c4ccccc4c3C[C@H]3C(=O)N(C4CC4)CC(=O)N23)cc1 (some centres undefined)	-3	2	0	-1	2	4
CC(NC(=O)CNC(=O)C1CCCCC1)c1ccc(S(N)(=O)=O)cc1 (centres undefined)	-3	0	-1	-1	-1	-2
Cc1ccc(-c2csc(/C(C#N)=C(\O)CN3CCN(C(=O)c4ccco4)CC3)n2)cc1	.	2	-1	99*	-12	-13
CCCCN(C)C(=O)Cn1c(=O)oc2cc(S(=O)(=O)N3CC(C)CC(C)C3)ccc21 (centres undefined)	-17	1	-3	1	-4	-4
Cn1cnnc1SCC(=O)c1cccc([N+](=O)[O-])c1	-16	2	2	83*	2	7
C/C(=N\Nc1cc(C)nc(-c2ccccc2O)n1)c1ccccc1	-7	-5	0	-8	11	-9
CCNc1c(N)c(=O)oc2ccccc12	.	3	2	60	-12	-1
Cc1occc1C(=O)NCCc1ccc(Cl)cc1	-7	5	-3	96*	-23	-7
CCCCS(=O)(=O)/C=C\C=C/S(=O)(=O)CCCC	.	-10	-1	98*	-42	-15
Nc1ccc2oc(=O)c(-c3ccccc3)cc2c1	-5	-1	1	98*	2	-19
COc1ccc(C(=O)CCN2CCCCCC2)cc1	-7	-7	-2	54	-5	7
O=C(c1ccccc1)N1CCN(CC2CC=CCC2)CC1 (centres undefined)	-5	-1	0	-1	32*	10
CC(=O)Nc1ccc(NC(=O)C(C)OC(=O)COc2ccc(Nc3ccccc3)cc2)cc1 (centres undefined)	-6	0	-2	99*	.	.
O=[N+]([O-])c1cc([N+](=O)[O-])c(Oc2c(F)ccc(F)c2F)cc1NN1CCCCC1	-11	0	-7	96*	4	-13
CCCNC(=O)CSC1=N/C(=C/c2ccc(F)cc2)C(=O)N1CC	-5	2	-4	97*	-7	-19
SMILES	CaV13 FRET inh	IDE act	IDE inh	ALR H2O2 inh	PfM18AAP inh	PolyA inhibitor
Cc1c(C(=O)N(C)C)c2cc(Cl)ccc2n1O	-1	3	0	98*	10	9
COc1ccc(NC(=O)c2ccccc2S(=O)c2ccccc2C#N)cc1 (centres undefined)	9	3	0	-25	5	-5
CCOC(=O)c1c(-c2ccc(C)cc2)csc1NC(=O)CCN1CCOCC1	.	1	5	92*	3	-40
Cc1ccc(-c2nc(CS(=O)CC(=O)NCc3ccc4c(c3)OCO4)c(C)o2)cc1 (centres undefined)	.	5	0	99*	3	-11
COc1cccc(Oc2nnnn2-c2ccccc2)c1	-4	3	0	-15	-2	-13
C=CCn1sc(=N)c(C#N)c1N	-7	0	0	99*	1	-21
Nc1nc(SCC(=O)N2CCCC2)[nH]c(=O)c1NC(=O)c1ccco1	10	-3	4	.	1	-5
O=C(N/C(=C\c1ccco1)C(=O)N1CCCC1)c1ccccc1	-3	3	6	25	32*	-5
CSc1ccc(C(=O)NCC2CCN(C(=O)C(=O)c3cc4ccccc4o3)CC2)cc1	-6	.	.	.	.	.
C=CCN(C(=O)CSc1nnnn1C)c1nc(-c2ccccc2)cs1	-5	-12	.	.	.	.
CC1CN(C(=S)Nc2ccc(Cl)cc2)CC(C)O1 (centres undefined)	-16	4	5	-7	1	6
Cc1c(Br)c([N+](=O)[O-])nn1CC(=O)Nc1cccc2nonc12	-9	4	-3	-13	1	7
Cc1ccc(S(=O)(=O)Nc2cc(=O)[nH]c(SCC(=O)Nc3cccc(C(F)(F)F)c3)n2)cc1	-7	4	.	.	-3	-6
CC(C)c1ccc(NC2CCCN(C(=O)c3cccc(N4CCNC4=O)c3)C2)cc1 (centres undefined)	-2	8	-2	95*	2	2
CCCOC(=O)C(C)n1c(-c2ccccc2)nc2ccccc2c1=O (centres undefined)	-4	7	0	91*	-15	10
CCOC(=O)Cc1csc(NC(=O)Nc2ccc(OC(F)(F)F)cc2)n1	-6	2	1	-1	-3	-10
O=C(O)c1ccc(-c2cccc([N+](=O)[O-])c2)o1	-2	6	2	.	2	0
O=C(CC1Sc2ncnn2C1=O)Nc1ccccc1 (centres undefined)	-7	-14	-1	6	-13	5
O=C(c1[nH]c(C(F)(F)F)nc1-c1ccccc1)N1CCCN(Cc2ccc(F)cc2)CC1	-9	.	.	.	.	.
CCOC(=O)c1c(-c2ccccc2)csc1NC(=O)C1CCCO1 (centres undefined)	-5	-6	-5	.	13	-25
CCOCC(=O)Nc1c(C(=O)Nc2ccc3c(c2)OCCO3)oc2ccccc12	5	7	1	5	-4	-20
O=C(CCN1CCOCC1)NNC(=O)Nc1cccc(C(F)(F)F)c1	.	5	-5	-4	2	6
COc1cc(/C=N/NC(=O)C(=O)NCC2CCCO2)ccc1O (centres undefined)	-4	8	0	99*	2	-2
Cc1ccc(NC(=O)CN2C(=O)NC(C)(c3ccc(Cl)cc3)C2=O)cc1S(=O)(=O)N1CCOCC1 (centres undefined)	-6	-2	3	-4	-7	1
CCNC(=O)C1(C)CCN(Cc2ccccc2-c2ccccc2)C1 (centres undefined)	-10	.	.	.	.	.
Cc1cn([C@H]2C[C@H](O)[C@@H](/C=C/C(=O)NCc3ccco3)O2)c(=O)[nH]c1=O	-5	.	.	.	.	.
